PubChem BioAssay (EPA / NIEHS)
Records with an inconclusive call do not appear. The source made the active and inactive calls. The calls were made as follows, unless noted: active = hit-call score of the fitted dose curve at least 0.9, where 1 is the maximum; inactive = score below 0.9.

Experiments:
[1] = read-out: Intercellular Adhesion Molecule 1 (ICAM1), ICAM1 (gene 3383); experiment: BSK_3C_ICAM1: BioMAP Diversity Plus: 3C Assay for Intercellular Adhesion Molecule 1 (ICAM1) Biomarker Activity (AID 2283003); details: primary human endothelial cells (HUVEC); actives raise or lower the signal
Method in brief: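 ELISA read-out of ICAM-1; HUVEC (primary human), 3C system, 24 h post-dosing; bidirectional fit vs DMSO baseline.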

[2] = target: human Retinoic Acid Receptor beta (RARb), RARB (gene 5915) (UniProt P10826); experiment: ATG_RARb_TRANS: Attagene TRANS-FACTORIAL HepG2 Assay for human Retinoic Acid Receptor beta (AID 2283004; active = hit-call score of the fitted dose curve at least 0.9, where 1 is the maximum)
Sequence of human Retinoic Acid Receptor beta (RARb), RARB (gene 5915) (P10826 whole entry, looked up, the tested form may be a part): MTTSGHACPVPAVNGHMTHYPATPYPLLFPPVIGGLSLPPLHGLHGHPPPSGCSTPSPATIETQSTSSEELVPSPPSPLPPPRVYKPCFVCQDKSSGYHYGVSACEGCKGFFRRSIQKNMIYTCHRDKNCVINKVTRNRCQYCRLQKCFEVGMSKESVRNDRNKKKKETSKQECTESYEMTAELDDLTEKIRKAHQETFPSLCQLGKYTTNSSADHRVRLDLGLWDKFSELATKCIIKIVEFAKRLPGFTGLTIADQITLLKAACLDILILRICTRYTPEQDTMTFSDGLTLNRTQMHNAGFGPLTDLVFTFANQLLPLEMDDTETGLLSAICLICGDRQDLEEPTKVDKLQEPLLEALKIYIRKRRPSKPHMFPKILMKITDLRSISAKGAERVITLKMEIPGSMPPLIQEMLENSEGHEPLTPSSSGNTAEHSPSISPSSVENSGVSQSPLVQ
Method in brief: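 Readout is reporter mRNA induction: RNA reverse-transcribed, PCR-amplified, FAM-labelled, HpaI-cut and resolved by capillary electrophoresis. Transiently transfected HepG2 cells carrying exogenous NR–Gal4 chimeras were dosed for 24 h; activity fitted upward relative to DMSO.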

[3] = BSK_3C_Proliferation: Cell Proliferation Assessment in the BioMAP Diversity Plus: 3C Assay (AID 2283006); details: primary human endothelial cells (HUVEC);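 as to AC50: potency may reflect either rise or fall in cell number versus DMSO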
Method in brief: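 HUVEC, sub-confluent; 48 h chemical exposure; 10% TCA fix, 0.1% SRB stain, A560 total protein. Gain or loss of signal fitted both directions vs DMSO control.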

[4] = target: Peroxisome proliferator-activated receptor gamma (Homo sapiens) (UniProt P37231); experiment: ATG_PPARg_TRANS: Attagene TRANS-FACTORIAL HepG2 Assay for human Peroxisome Proliferator-activated Receptor-gamma (PPARg) (AID 2283007; active = hit-call score of the fitted dose curve at least 0.9, where 1 is the maximum)
Sequence of Peroxisome proliferator-activated receptor gamma (Homo sapiens) (P37231 whole entry, looked up, the tested form may be a part): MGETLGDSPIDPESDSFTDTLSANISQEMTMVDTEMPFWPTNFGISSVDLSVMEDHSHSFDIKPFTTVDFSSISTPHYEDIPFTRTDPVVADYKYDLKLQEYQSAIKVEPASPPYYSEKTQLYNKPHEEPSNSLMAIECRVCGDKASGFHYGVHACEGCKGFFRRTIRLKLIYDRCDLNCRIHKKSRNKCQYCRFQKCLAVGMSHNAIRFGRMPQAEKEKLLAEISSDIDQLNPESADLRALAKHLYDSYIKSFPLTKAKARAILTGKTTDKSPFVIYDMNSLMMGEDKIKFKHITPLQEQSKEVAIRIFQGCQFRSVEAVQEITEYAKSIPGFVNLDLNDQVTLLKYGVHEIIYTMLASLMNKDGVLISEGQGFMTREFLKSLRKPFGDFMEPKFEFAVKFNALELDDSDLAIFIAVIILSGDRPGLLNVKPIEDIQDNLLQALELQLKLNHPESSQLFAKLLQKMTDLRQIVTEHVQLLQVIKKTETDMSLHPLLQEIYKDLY
Method in brief: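 After 24 h of chemical exposure, transfected HepG2 cells carrying PPARγ-Gal4 chimera reporter constructs are lysed for RNA. Reporter transcripts are measured by RT-PCR and capillary electrophoresis with fluorescent labelling, and gain of signal is fitted versus DMSO.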

[5] = target: Nuclear receptor subfamily 1 group I member 2 (Homo sapiens) (UniProt O75469); experiment: ATG_PXR_TRANS: Attagene TRANS-FACTORIAL HepG2 Assay for human Pregnane X Receptor (PXR) (AID 2283008; active = hit-call score of the fitted dose curve at least 0.9, where 1 is the maximum)
Sequence of Nuclear receptor subfamily 1 group I member 2 (Homo sapiens) (O75469 whole entry, looked up, the tested form may be a part): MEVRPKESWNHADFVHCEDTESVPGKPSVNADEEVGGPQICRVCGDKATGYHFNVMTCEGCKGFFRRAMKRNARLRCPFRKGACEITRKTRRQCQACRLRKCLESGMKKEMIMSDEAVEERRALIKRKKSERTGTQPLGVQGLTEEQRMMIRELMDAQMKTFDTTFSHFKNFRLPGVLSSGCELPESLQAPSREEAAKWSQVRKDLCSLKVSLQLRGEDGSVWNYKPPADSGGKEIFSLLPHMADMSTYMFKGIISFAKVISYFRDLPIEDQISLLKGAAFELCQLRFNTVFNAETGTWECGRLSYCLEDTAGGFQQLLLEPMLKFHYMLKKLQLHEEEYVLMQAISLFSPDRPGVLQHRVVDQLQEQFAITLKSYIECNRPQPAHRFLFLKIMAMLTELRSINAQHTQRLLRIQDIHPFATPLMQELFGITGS
Method in brief: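 Multiplexed TRANS reporter panel in HepG2; this component tracks PXR-Gal4-driven reporter mRNA after 24 h dosing, measured by RT-PCR with capillary electrophoresis fluorescence, fitted against DMSO.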

[6] = target: human Retinoic Acid Receptor gamma (RARg), RARG (gene 5916) (UniProt P13631); experiment: ATG_RARg_TRANS: Attagene TRANS-FACTORIAL HepG2 Assay for human Retinoic Acid Receptor gamma (RARg) (AID 2283009; active = hit-call score of the fitted dose curve at least 0.9, where 1 is the maximum)
Sequence of human Retinoic Acid Receptor gamma (RARg), RARG (gene 5916) (P13631 whole entry, looked up, the tested form may be a part): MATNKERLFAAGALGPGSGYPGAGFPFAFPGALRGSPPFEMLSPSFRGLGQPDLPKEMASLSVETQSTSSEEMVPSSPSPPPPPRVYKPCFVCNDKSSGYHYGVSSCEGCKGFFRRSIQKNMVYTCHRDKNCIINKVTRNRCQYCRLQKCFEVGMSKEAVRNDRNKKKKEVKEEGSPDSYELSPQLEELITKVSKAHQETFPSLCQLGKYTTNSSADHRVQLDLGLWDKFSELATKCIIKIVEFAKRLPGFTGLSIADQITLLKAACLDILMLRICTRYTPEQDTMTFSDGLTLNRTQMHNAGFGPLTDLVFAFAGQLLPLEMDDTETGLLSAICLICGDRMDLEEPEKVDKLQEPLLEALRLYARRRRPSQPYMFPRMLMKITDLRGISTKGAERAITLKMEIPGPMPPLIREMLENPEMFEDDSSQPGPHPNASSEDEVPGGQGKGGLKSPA
Method in brief: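 Readout: reporter transcript levels via RT-PCR, 6-FAM primer-extension labelling, HpaI digestion and capillary electrophoresis. Cells: HepG2 carrying transfected RARg-GAL4 chimera plus UAS reporter set. Dosing 24 h; DMSO negative control.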

[7] = target: human RAR-related Orphan Receptor beta (RORb), RORB (gene 6096) (UniProt Q92753); experiment: ATG_RORb_TRANS: Attagene TRANS-FACTORIAL HepG2 Assay for human RAR-related Orphan Receptor beta (RORb) (AID 2283010; active = hit-call score of the fitted dose curve at least 0.9, where 1 is the maximum)
Sequence of human RAR-related Orphan Receptor beta (RORb), RORB (gene 6096) (Q92753 whole entry, looked up, the tested form may be a part): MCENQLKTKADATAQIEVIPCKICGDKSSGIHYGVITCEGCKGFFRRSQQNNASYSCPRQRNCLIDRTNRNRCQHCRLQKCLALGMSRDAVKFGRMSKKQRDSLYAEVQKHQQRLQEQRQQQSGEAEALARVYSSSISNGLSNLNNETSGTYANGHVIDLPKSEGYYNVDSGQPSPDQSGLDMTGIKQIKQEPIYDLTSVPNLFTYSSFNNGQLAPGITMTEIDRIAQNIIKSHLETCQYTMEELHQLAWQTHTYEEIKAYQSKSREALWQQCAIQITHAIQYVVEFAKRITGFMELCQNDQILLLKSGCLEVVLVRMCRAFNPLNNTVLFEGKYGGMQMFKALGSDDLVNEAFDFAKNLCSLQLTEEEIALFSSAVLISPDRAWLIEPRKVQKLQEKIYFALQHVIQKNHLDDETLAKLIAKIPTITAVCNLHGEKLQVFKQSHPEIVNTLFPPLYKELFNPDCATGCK
Method in brief: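 HepG2, transient MRTU transfection (GAL4-UAS reporters, exogenous NR-Gal4 chimeras); 24 h compound exposure; total RNA → RT-PCR → 6-FAM primer extension → HpaI digest → CE fluorescence. Positive direction vs DMSO baseline.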

[8] = target: human RAR-related Orphan Receptor gamma (RORg), RORC (gene 6097) (UniProt P51449); experiment: ATG_RORg_TRANS: Attagene TRANS-FACTORIAL HepG2 Assay for human RAR-related Orphan Receptor gamma (RORg) (AID 2283011; active = hit-call score of the fitted dose curve at least 0.9, where 1 is the maximum)
Method in brief: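 Transient MRTU transfection of HepG2 (TRANS format, exogenous NR-Gal4 chimera). 24 h dosing. Total RNA → oligo(dT) RT → PCR → 6-FAM labelling → HpaI cut → CE. Gain vs DMSO.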

[9] = target: human Retinoid X Receptor beta (RXRb), RXRB (gene 6257) (UniProt P28702); experiment: ATG_RXRb_TRANS: Attagene TRANS-FACTORIAL HepG2 Assay for human Retinoid X Receptor beta (RXRb) (AID 2283013; active = hit-call score of the fitted dose curve at least 0.9, where 1 is the maximum)
Sequence of human Retinoid X Receptor beta (RXRb), RXRB (gene 6257) (P28702 whole entry, looked up, the tested form may be a part): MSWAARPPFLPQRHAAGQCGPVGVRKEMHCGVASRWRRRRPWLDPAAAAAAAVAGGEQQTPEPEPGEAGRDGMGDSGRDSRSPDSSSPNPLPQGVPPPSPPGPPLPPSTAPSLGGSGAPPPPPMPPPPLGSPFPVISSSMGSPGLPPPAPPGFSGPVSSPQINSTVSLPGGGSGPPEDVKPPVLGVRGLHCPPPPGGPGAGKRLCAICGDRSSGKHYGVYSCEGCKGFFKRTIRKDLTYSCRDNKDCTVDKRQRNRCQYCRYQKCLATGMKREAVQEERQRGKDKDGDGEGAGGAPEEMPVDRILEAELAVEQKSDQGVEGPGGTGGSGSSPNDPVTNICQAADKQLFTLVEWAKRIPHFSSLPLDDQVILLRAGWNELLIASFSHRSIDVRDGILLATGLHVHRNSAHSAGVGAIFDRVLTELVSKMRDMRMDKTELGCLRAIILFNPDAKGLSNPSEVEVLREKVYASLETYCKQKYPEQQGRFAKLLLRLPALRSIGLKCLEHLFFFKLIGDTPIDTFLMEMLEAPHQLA
Method in brief: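 Read-out: reporter mRNA induction via RT-PCR plus capillary electrophoresis fluorescence, analysed as signal increase relative to DMSO. Cells were human HepG2, transiently transfected with GAL4-UAS reporter constructs and chimeric receptor-Gal4 fusions, dosed for 24 h.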

[10] = target: human Thyroid Receptor alpha (THRa1), THRA (gene 7067) (UniProt P10827); experiment: ATG_THRa1_TRANS: Attagene TRANS-FACTORIAL HepG2 Assay for human Thyroid Receptor alpha (THRa1) (AID 2283014; active = hit-call score of the fitted dose curve at least 0.9, where 1 is the maximum)
Method in brief: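 Transient HepG2 transfection, NR-Gal4 chimera driving GAL4-UAS reporters; 24 h compound exposure; total RNA, oligo(dT) RT, PCR, fluorescent primer extension, capillary electrophoresis. Upward direction vs DMSO control.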

[11] = read-out: E-selectin (Homo sapiens) (UniProt P16581); experiment: BSK_3C_Eselectin: BioMAP Diversity Plus: 3C Assay for Eselectin Biomarker Activity (AID 2283015); details: primary human endothelial cells (HUVEC); actives raise or lower the signal
Method in brief: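 HUVEC, 3C stimulation; compound exposure 24 h; E-selectin by ELISA; gain- or loss-of-signal fitted bidirectionally vs DMSO baseline.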

[12] = read-out: Interleukin-1 alpha (IL1a), IL1A (gene 3552); experiment: BSK_BE3C_IL1a: BioMAP Diversity Plus: BE3C Assay for Interleukin-1 alpha (IL1a) Biomarker Activity (AID 2283016); details: primary human bronchial epithelial cells; actives raise or lower the signal
Method in brief: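 ELISA read-out of IL-1a from human lung bronchial epithelial primary cells, 24 h post-dose. Gain or loss of signal fitted relative to DMSO negative control.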

[13] = read-out: Monocyte Chemoattractant Protein-1 (MCP1), CCL2 (gene 6347); experiment: BSK_4H_MCP1: BioMAP Diversity Plus: 4H Assay for Monocyte Chemoattractant Protein-1 (MCP1) Biomarker Activity (AID 2283018); details: primary human endothelial cells (HUVEC); actives raise or lower the signal
Method in brief: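 HUVEC primary cells, 24 h post-dose, MCP-1 by ELISA. Gain or loss of signal fitted bidirectionally vs DMSO baseline. Cytotoxicity: SRB stain (0.1% after 10% TCA fixation), read 560 nm, parallel cultures.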

[14] = read-out: Human Leukocyte Antigen - DR isotype (HLADR), HLA-DRA (gene 3122); experiment: BSK_3C_HLADR: BioMAP Diversity Plus: 3C Assay for Human Leukocyte Antigen - DR isotype (HLADR) Biomarker Activity (AID 2283019); details: primary human endothelial cells (HUVEC); actives raise or lower the signal
Method in brief: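 HUVEC, 3C stimulation, 24 h post-dose; HLA-DR by ELISA; bidirectional curve fit vs DMSO baseline; gain or loss of signal scored.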

[15] = read-out: Interleukin-8 (IL8), CXCL8 (gene 3576); experiment: BSK_3C_IL8: BioMAP Diversity Plus: 3C Assay for Interleukin-8 (IL8) Biomarker Activity (AID 2283020); details: primary human endothelial cells (HUVEC); actives raise or lower the signal
Method in brief: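 HUVEC, 3C stimulation; 24 h compound exposure; IL-8 read by ELISA; gain or loss of signal fitted relative to DMSO control.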

[16] = read-out: Monokine induced gamma interferon (MIG), CXCL9 (gene 4283); experiment: BSK_3C_MIG: BioMAP Diversity Plus: 3C Assay for Monokine induced gamma interferon (MIG) Biomarker Activity (AID 2283021); details: primary human endothelial cells (HUVEC); actives raise or lower the signal;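 as to AC50: MIG protein level measured by immunoassay in the treated endothelial cultures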
Method in brief: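 HUVEC, 3C system; 24 h chemical exposure; MIG by ELISA; bidirectional fit vs DMSO baseline.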

[17] = target: Retinoic acid receptor alpha (Homo sapiens) (UniProt P10276); experiment: ATG_RARa_TRANS: Attagene TRANS-FACTORIAL HepG2 Assay for human Retinoic Acid Receptor alpha (RARa) (AID 2283005; active = hit-call score of the fitted dose curve at least 0.9, where 1 is the maximum)
Sequence of Retinoic acid receptor alpha (Homo sapiens) (P10276 whole entry, looked up, the tested form may be a part): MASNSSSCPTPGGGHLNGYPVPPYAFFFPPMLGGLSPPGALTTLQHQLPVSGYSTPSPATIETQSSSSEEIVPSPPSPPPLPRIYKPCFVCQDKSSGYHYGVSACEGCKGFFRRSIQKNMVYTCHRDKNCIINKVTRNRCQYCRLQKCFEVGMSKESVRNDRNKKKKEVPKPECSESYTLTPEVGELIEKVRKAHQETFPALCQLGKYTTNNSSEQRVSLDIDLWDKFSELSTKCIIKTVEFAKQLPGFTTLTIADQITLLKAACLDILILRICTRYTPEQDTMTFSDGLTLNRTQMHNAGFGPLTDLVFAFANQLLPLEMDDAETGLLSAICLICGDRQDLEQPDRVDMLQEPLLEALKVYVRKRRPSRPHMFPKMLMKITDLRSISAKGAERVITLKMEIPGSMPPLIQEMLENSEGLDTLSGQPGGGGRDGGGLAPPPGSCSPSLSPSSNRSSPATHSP
Method in brief: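 HepG2 transiently transfected with multiplex GAL4-UAS reporter units including a human RARa–GAL4 chimera; 24 h compound exposure. Reporter mRNA quantified by RT-PCR, 6-FAM labeling and capillary electrophoresis; gain of signal versus DMSO.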

[18] = target: human Vitamin D Receptor (VDR), VDR (gene 7421) (UniProt P11473); experiment: ATG_VDR_TRANS: Attagene TRANS-FACTORIAL HepG2 Assay for human Vitamin D Receptor (VDR) (AID 2283022; active = hit-call score of the fitted dose curve at least 0.9, where 1 is the maximum)
Sequence of human Vitamin D Receptor (VDR), VDR (gene 7421) (P11473 whole entry, looked up, the tested form may be a part): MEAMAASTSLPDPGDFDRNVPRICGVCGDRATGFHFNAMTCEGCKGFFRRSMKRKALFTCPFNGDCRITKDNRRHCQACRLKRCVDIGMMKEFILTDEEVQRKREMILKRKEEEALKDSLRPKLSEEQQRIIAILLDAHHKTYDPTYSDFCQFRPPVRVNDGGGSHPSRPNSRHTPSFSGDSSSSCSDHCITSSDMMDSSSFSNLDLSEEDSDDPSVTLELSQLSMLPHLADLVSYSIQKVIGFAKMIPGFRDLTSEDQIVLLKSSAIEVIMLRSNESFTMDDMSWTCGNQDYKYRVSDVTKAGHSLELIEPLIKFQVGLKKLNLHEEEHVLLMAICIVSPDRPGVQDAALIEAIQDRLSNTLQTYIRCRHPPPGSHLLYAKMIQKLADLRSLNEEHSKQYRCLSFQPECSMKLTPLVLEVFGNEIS
Method in brief: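 RT-PCR/capillary electrophoresis read-out of reporter mRNA induction in transiently transfected HepG2; 24 h dosing; chimeric NR-Gal4 (TRANS format); gain-of-signal fit against DMSO baseline.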

[19] = target: Retinoic acid receptor RXR-alpha (Homo sapiens) (UniProt P19793); experiment: ATG_RXRa_TRANS: Attagene TRANS-FACTORIAL HepG2 Assay for human Retinoid X Receptor alpha (RXRa) (AID 2283012; active = hit-call score of the fitted dose curve at least 0.9, where 1 is the maximum)
Sequence of Retinoic acid receptor RXR-alpha (Homo sapiens) (P19793 whole entry, looked up, the tested form may be a part): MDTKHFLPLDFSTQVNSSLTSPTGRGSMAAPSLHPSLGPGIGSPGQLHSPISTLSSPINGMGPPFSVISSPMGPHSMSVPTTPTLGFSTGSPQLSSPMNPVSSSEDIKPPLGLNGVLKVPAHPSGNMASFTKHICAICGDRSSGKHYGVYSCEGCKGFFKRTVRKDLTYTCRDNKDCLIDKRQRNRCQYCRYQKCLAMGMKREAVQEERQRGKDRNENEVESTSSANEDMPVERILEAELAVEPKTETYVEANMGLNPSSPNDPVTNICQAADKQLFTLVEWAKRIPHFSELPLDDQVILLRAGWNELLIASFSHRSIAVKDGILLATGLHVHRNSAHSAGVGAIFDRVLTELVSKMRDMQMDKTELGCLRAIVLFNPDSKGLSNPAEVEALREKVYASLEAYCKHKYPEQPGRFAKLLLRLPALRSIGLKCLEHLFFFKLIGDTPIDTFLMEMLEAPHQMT
Method in brief: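 Read-out: fluorescent reporter-transcript fragments quantified by capillary electrophoresis after RT-PCR. Transiently transfected HepG2 cells carrying GAL4-UAS reporters and NR-GAL4 chimeras were exposed to chemical for 24 h; activity scored as increase over DMSO.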

[20] = read-out: Monocyte Chemoattractant Protein-1 (MCP1), CCL2 (gene 6347); experiment: BSK_3C_MCP1: BioMAP Diversity Plus: 3C Assay for Monocyte Chemoattractant Protein-1 (MCP1) Biomarker Activity (AID 2283017); details: primary human endothelial cells (HUVEC); actives raise or lower the signal
Method in brief: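 HUVEC, 3C system; 24 h chemical exposure; MCP-1 by ELISA; bidirectional curve fit vs DMSO baseline.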

Measured: AC50

Sequence of E-selectin (Homo sapiens) (P16581 whole entry, looked up): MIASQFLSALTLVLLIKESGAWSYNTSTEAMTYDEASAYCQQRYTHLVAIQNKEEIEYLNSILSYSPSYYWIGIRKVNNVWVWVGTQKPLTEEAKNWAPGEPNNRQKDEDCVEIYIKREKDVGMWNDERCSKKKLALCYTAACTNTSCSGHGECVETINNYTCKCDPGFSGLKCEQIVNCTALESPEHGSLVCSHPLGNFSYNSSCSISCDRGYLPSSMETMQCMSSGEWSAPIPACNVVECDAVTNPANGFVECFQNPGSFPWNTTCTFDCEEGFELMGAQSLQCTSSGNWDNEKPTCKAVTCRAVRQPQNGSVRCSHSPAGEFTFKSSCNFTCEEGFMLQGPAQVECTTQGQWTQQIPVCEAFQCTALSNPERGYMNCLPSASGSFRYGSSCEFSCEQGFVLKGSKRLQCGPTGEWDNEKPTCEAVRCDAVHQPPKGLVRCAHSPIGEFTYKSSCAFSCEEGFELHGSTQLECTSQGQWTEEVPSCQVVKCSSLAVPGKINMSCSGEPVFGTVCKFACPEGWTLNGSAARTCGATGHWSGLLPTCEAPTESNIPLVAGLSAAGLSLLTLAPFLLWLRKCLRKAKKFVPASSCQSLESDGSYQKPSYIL

CCOC(=O)COc1ccc2c(c1)CC(NCC(O)c1cccc(Cl)c1)CC2 (centres undefined)
active: [1] 28.4 µM | [3] 15.3 µM | [4] 21.7 µM | [11] 31.4 µM | [13] 28.2 µM | [14] 27.6 µM | [15] 32.1 µM | [16] 28.3 µM
inactive: [2] | [5] | [6] | [7] | [8] | [9] | [10] | [12]

CCNc1ccccc1
not listed: [7] | [19] | [20]
inactive: all other assays above

CCCCCCCCO
not listed: [7] | [8] | [9] | [10] | [13] | [17]
inactive: all other assays above

Cc1ccc(C)c(O)c1
not listed: [8] | [9] | [10] | [19]
inactive: all other assays above

Cc1ccc(S(=O)(=O)O)cc1C
not listed: [6] | [7] | [8] | [10] | [13] | [20]
inactive: all other assays above

CC(C)CCCCCCOC(=O)c1ccc(C(=O)OCCCCCCC(C)C)c(C(=O)OCCCCCCC(C)C)c1
active: [9] 63.2 µM
not listed: [5] | [6] | [8] | [10] | [13] | [18] | [20]
inactive: all other assays above

CCOC(=O)c1ccc(C2CCC(NC[C@H](O)COc3ccc(O)c(NS(C)(=O)=O)c3)CC2)cc1 (some centres undefined)
inactive: [1] | [17] | [4] | [6] | [11] | [12] | [13] | [16]
active: [2] 52.3 µM | [3] 28.1 µM | [5] 33 µM | [19] 54.3 µM | [14] 31.1 µM | [15] 27.7 µM
